This note sets out measurements from PubChem BioAssay (EPA / NIEHS).

In general, AC50 refers to the midpoint of the concentration-response curve, whichever way the signal moves.

The source made the active and inactive calls. How the source made its calls: active means hit-call score of the fitted dose curve at least 0.9, where 1 is the maximum; inactive means score below 0.9.

This experiment is described as follows: CEETOX_H295R_ESTRONE: CeeTox H295R High-throughput Steroidogenesis Assay for Estrone (AID 2283441).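 Further: estrone secreted into medium measured by LC-MS/MS after dansyl derivatization.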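 On AC50: human adrenal H295R cells prestimulated with forskolin for two days.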 The following applies: actives raise or lower the signal. The procedure:
CEETOX_H295R is a cell-based, multiplexed-readout assay that uses H295R, a human adrenal gland cell line, with measurements taken at 48 hours after chemical dosing in a 96-well plate.CEETOX_H295R_ESTRONE is one of 23 assay component(s) measured or calculated from the CEETOX_H295R assay. It is designed to make measurements of hormone induction, a form of inducible reporter, as detected with absorbance signals by HPLC-MS-MS technology.Data from the assay component CEETOX_H295R_ESTRONE was analyzed into 1 assay endpoint. This assay endpoint, CEETOX_H295R_ESTRONE, was analyzed with bidirectional fitting relative to DMSO as the negative control and baseline of activity. Using a type of inducible reporter, gain or loss-of-signal activity using HPLC-MS-MS was used to understand synthesis of Estrone in H295R cell line at 48hr of chemical exposure. To generalize the intended target to other relatable targets, this assay endpoint is annotated to the steroid hormone intended target family, where the subfamily is estrogens.
Cell culture and media preparation procedures were conducted in accordance with OECD Test No. 456 guidelines, with minor modifications. H295R cells (ATCC CRL-2128) were expanded for 5 passages and frozen in batches in liquid nitrogen. Prior to the steroidogenesis assay, H295R cells were thawed and passed at least 4 times. The maximum passage was 10. […] After seeding cells into 96-well plates at 50-60% confluency, cells were allowed to adhere overnight. Prior to chemical testing, culture medium was replaced with 175 uL medium containing 10 uM forskolin to stimulate steroidogenesis for 48 hours. Following prestimulation, forskolin medium was replaced with medium containing test chemical solubilized in DMSO (ensuring a final concentration of 0.1% DMSO). Test chemicals were incubated for 48 hours, then the medium was removed and split into 2 vials containing approximately 75uL each, and stored at -80 C prior to hormone analysis. For steroid quantification, media samples were shipped to OpAns, LLC (Durham, NC) on dry ice, and samples were thawed to room temperature prior to liquid-liquid extraction. Steroid hormones were extracted from media samples using methyl tertbutyl ether (MTBE). An extra derivatization with dansyl chloride was included for estrogen (estrone and estradiol) detection only. Steroid hormones were separated by HPLC, eluted using a reverse phase C18 gradient with electrospray positive ionization, followed by quantification by tandem mass spectrometry (MS/MS). Data were acquired on a MassHunter Workstation Acquisition version B03.01 (Agilent Technologies, Inc.) and processed using MassHunter Quantitative Analysis for QQQ. Accuracy was determined for each hormone analyte from 3 standards to determine upper and lower limits of quantification (ULOQ and LLOQ, respectively) using a 7-point standard curve. Precision and accuracy of the extraction and quantification methods were calculated as the percent relative standard deviation (%RSD) of the spiked standards and percent spiked standard recovered, respectively. The goal was to achieve 100% accuracy (i.e., recover all spiked-in standard at quantification with minimal loss during run time) and good precision (i.e., have %RSD <15% to ensure reproducibility). Test medium was removed following chemical exposure, and cell viability was evaluated in the same wells by MTT. MTT procedures were as follows: after removal of test medium, 500 uL of 0.5 mg/ml of 3-[4,5-dimethylthiazol-2-y]2,5-diphenyltetrazoliumbromide solution was added to the cells. Following a 4-hour incubation at 37 C and 5% CO2 to allow formazan-crystal formation, the MTT solution was removed and blue formazan salt crystals were solubilized using 500uL anhydrous isopropanol with shaking for 20 minutes. Absorbance was read at 570 and 650nm using a Packard Fusion microplate reader. Background correction of absorbance units was used to determine percent change relative to controls. […] […]
In the case of `O=C(Nc1ccc(Cl)cc1)Nc1ccc(Cl)c(Cl)c1`, the molecule was called inactive.

For `NC(=O)c1nc(-c2cccc(-c3cc(F)ccc3OCC(F)(F)C(F)(F)F)c2)n[nH]1`, the call was inactive.

Regarding `CCCCCCCCOC(=O)c1cc(O)c(O)c(O)c1`, the molecule was classed as inactive.

For the molecule `Clc1ccccc1C(c1ccccc1)(c1ccccc1)n1ccnc1`, the AC50 is 410 nM (active).

On to `Cc1ccc2oc(CN(Cc3ccccc3)C(=O)Nc3c(F)cc(F)cc3F)c(-c3ccc(Cl)cc3)c2c1`, for which the call was inactive.

Turning to `Cc1c2ccccc2c(C)c2c1ccc1ccccc12`, the half-maximal activity concentration (AC50) is 657 nM (active).

With `O=C(O)Cn1c(=O)n(Cc2ccc(Br)cc2F)c(=O)c2ccc(Cl)cc21`, the call was inactive.

As for `CC(C)(C)c1cc(/C=C2\SC(N)=NC2=O)cc(C(C)(C)C)c1O`, the call was inactive.

For `COc1cccc([C@H](O)C2CCN(CCc3ccc(F)cc3)CC2)c1OC`, the result was inactive.

Turning to `CC(=O)N1CCN(c2ccc(OC[C@H]3CO[C@](Cn4ccnc4)(c4ccc(Cl)cc4Cl)O3)cc2)CC1`, the AC50 was 1470 nM (active).

Take `OC12N=C(c3ccccc3)SC1Cc1cc(Cl)ccc12` (stereo not drawn): the result was inactive.

As to `CN1C(=O)N(c2ccccc2Br)Cc2cnc(Nc3ccc4c(c3)OCC(CO)O4)nc21` (stereo not drawn), the concentration at half-maximal activity (AC50) was 326 nM (active).

`Cc1cc2c(cc1C(F)(F)F)N(C(=O)Nc1ccc(Oc3cccnc3C)nc1)CC2`: the molecule was called inactive.
